Hit rate of the full screen: of about 1,200 compounds, about 170 (14%) were called active. No rule for the calls is given here. Only a sample is shown. Measured potencies and affinities stand elsewhere.

The test can be described thus: E. coli Tat export inhibitors, dose response, cherry-pick, set 2, plate reader (AID 504941). The settings on record: E. coli Tat transport reporter; series mostly up to 38 µM.
`CCC1Oc2nc(SC)nnc2-c2ccccc2N1C(=O)c1ccccc1` (configuration not stated): the compound was classed as inactive.
The value for `CCC(CC)C(=O)Nc1nnc(S(=O)(=O)N2CCCCCC2)s1` was “inactive”; that for `CCOC(=O)c1cc(C)sc1NC(=O)C(c1ccccc1)c1ccccc1` was “inactive”.
Take `CCOc1ccc(NC(=O)CN2C(=O)/C(=C3\SC(=S)N(C4CCS(=O)(=O)C4)C3=O)c3ccccc32)cc1` (configuration not stated): the compound was called inactive.
`Cc1cc(C)c(NS(=O)(=O)c2ccc3c(c2)NC(=O)CCS3)c(C)c1`: the call was inactive.
On to `O=C(COC(=O)/C=C/c1ccc(F)cc1)Nc1nnc(-c2ccccc2)o1`, for which the result was inactive.
For the compound `Cc1cc(C(=O)CSc2nnc(-c3ccc4c(c3)OCO4)o2)c(C)n1-c1ccc(F)cc1`, the compound was called inactive.
The value for `O=C(Cn1cc([N+](=O)[O-])cn1)N1CCN(c2ccccc2)CC1` was “inactive”; that for `COC(=O)C1C(O)C(C)C(O)C(C)(O)/C=C\C=C(/C)C(=O)Nc2c(C)c(OC(C)=O)c3c(c2O)C(=O)C(C)=C2OCOC(=C23)/C(C)=C/C(C)(O)C(O)C(C)C1O` (configuration not stated) was “inactive”; that for `COc1ccc(OC)c(S(=O)(=O)N2CCC(C(=O)NC3CC3)CC2)c1` was “inactive”.
For the compound `COc1ccc(S(=O)(=O)N2CCC(C(=O)N3CCN(C)CC3)CC2)cc1Cl`, the compound was called inactive.
For the compound `CCOc1ccc(NC(=O)CNC(=O)Cc2ccccc2)cc1`, the compound was called inactive.
In the case of `COC(=O)c1ccc(CNC(=O)C2CCC(=O)N(Cc3ccccn3)C2)cc1` (configuration not stated), the compound was classed as inactive.
The value for `CNC1=CC(=O)CC(c2ccccc2)C1` (configuration not stated) was “inactive”; that for `CCCCCn1c(CNC(=O)c2cccs2)nc2ccccc21` was “inactive”.
In the case of `O=C(Nc1c2c(nn1-c1ccccc1)CS(=O)(=O)C2)c1cccs1`, the result was inactive.
The value for `O=C(COC(=O)c1cccc(S(=O)(=O)N2CCc3ccccc32)c1)Nc1ncc(C(F)(F)F)cc1Cl` was “inactive”.
As for `Cc1cccnc1NC(=O)c1cccc(S(=O)(=O)N2CCCc3ccccc32)c1`, the outcome was inactive.
The value for `Cc1nc(NC(=O)/C=C/c2ccccc2)sc1C(=O)N(C)C` was “inactive”; that for `CC(NC(=O)CSc1nc2sc3c(c2c(=O)n1-c1ccccc1)CCCC3)c1ccccc1` (configuration not stated) was “inactive”; that for `CCn1c(C)cc(/C=C2/NC(=O)N(Cc3ccccc3F)C2=O)c1C` was “inactive”.
To `O=C(COc1ccc2c3c(c(=O)oc2c1)CCCC3)NCCCn1ccnc1` belongs “inactive”; to `O=C(COc1ccc2c3c(c(=O)oc2c1)CCCC3)NCC(O)c1ccccc1` (configuration not stated), “inactive”.
As to `c1ccc(-n2c(SCC3CCCCO3)nnc2-c2cccs2)cc1` (configuration not stated), the compound was called inactive.
For `Cc1noc(C)c1COc1ccccc1C(=O)NC1CCC(C)CC1` (configuration not stated), the result was inactive.
On to `CCN(CC)CC(=O)N(CC(=O)Nc1c(C)cc(C)cc1C)C1CCCCC1`, for which the compound was called inactive.
On to `O=[N+]([O-])c1ccc(O)c(/C=N/Nc2nc3ccccc3[nH]2)c1`, for which the result was inactive.

These data come from PubChem BioAssay AID504941 (Broad Institute, 2011).
